Common to all, as to assay: peptide microarray binding signal (635 nm), min-max normalized on array (fraction of array maximum); higher = stronger binding
For assay [1], the target named is T1, HaloTag-ATRX ADD domain (163-292).
T1 chain: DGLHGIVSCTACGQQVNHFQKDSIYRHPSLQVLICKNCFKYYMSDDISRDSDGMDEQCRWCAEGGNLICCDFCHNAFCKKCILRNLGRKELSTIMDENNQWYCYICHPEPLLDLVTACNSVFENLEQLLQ
Summed up:
(§1)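 Arrays carried histone 13-mer peptide–cellulose conjugates printed in triplicate on nitrocellulose alongside a Cy3 tracer. After overnight blocking at 4°C, they were incubated for 1 h at 4°C with biotin-labelled HaloTag reader fusions (10 nM to 1 μM) plus streptavidin-Alexa Fluor 647, or with rabbit histone antibodies (1:10,000 to 1:2,000) plus anti-rabbit Alexa 647. Scanning on an Axon GenePix 4000B used 635 nm for signal and 532 nm for misprints. The binding signal reported is each triplicate's mean spot intensity after per-library min-max scaling.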

Assay [2] deals with HaloTag-ING2 PHD (mouse Ing2 200-280). Summed up:
as §1

Assay [3] addresses anti-H3K4me3 antibody ab8580. The method, boiled down: as §1
Assay [4] deals with anti-H3K9me3 antibody ab8898. The method, boiled down: as §1
Setting [5] is: peptide region: H3 50-62, peptide modifications: H3K56me2, binder concentration: 1:2,000 dilution.
Where [6] appears, read: peptide region: H3 50-62, peptide modifications: H3K56me2, binder concentration: 1:10,000 dilution.
[7] abbreviates: peptide region: H3 50-62, peptide modifications: H3K56ac H3T58ph, binder concentration: 1:2,000 dilution.
The mark [8] stands for this setting: peptide region: H3 50-62, peptide modifications: H3K56ac H3T58ph, binder concentration: 1:10,000 dilution.
[9] abbreviates: peptide region: H3 50-62, peptide modifications: H3K56me2 H3S57ph, binder concentration: 1:2,000 dilution.
Where [10] appears, read: peptide region: H3 50-62, peptide modifications: H3K56me2 H3S57ph, binder concentration: 1:10,000 dilution.
Setting [11] is: peptide region: H3 30-42, peptide modifications: H3T32ph H3K36ac, binder concentration: 1:2,000 dilution.
Setting [12] is: peptide region: H3 30-42, peptide modifications: H3T32ph H3K36ac, binder concentration: 1:10,000 dilution.
[13] abbreviates: peptide region: H3 50-62, peptide modifications: H3K56ac H3S57ph, binder concentration: 1:2,000 dilution.
The mark [14] stands for this setting: peptide region: H3 50-62, peptide modifications: H3K56ac H3S57ph, binder concentration: 1:10,000 dilution.

± gives the standard deviation.

B1: H3 50-62 E I R R Y Q Kme2 S T E L L I (peptide)
chain: EIRRYQKSTELLI
As for B1, the “peptide microarray binding signal” value in assay [1] (peptide region: H3 50-62, peptide modifications: H3K56me2, binder concentration: 50 nM) was 0.01 ± 0.00043; in assay [1] (peptide region: H3 50-62, peptide modifications: H3K56me2, binder concentration: 500 nM), 0.0165 ± 0.0014; in assay [2] (peptide region: H3 50-62, peptide modifications: H3K56me2, binder concentration: 10 nM), 0.0135 ± 0.0033; in assay [2] (peptide region: H3 50-62, peptide modifications: H3K56me2, binder concentration: 100 nM) it was 0.00624 ± 0.00068; in assay [3] (setting [5]), 0.000868 ± 0.00013; in assay [3] (setting [6]) it was 0.00171 ± 8.6e-05. Also, the “peptide microarray binding signal” value in assay [4] (setting [5]) is 0.00953 ± 0.00056; in assay [4] (setting [6]), 0.00323 ± 0.0002.

B2: H3 50-62 E I R R Y Q Kac S Tph E L L I (peptide)
chain: EIRRYQKSTELLI
In the case of B2, the “peptide microarray binding signal” value in assay [1] (peptide region: H3 50-62, peptide modifications: H3K56ac H3T58ph, binder concentration: 50 nM) came out at 0.00141 ± 1.8e-05; in assay [1] (peptide region: H3 50-62, peptide modifications: H3K56ac H3T58ph, binder concentration: 500 nM), 0.001381 ± 1.3e-05; in assay [2] (peptide region: H3 50-62, peptide modifications: H3K56ac H3T58ph, binder concentration: 10 nM), 0.002924 ± 2.8e-05; in assay [2] (peptide region: H3 50-62, peptide modifications: H3K56ac H3T58ph, binder concentration: 100 nM), 0.00149 ± 1.5e-05; in assay [3] (setting [7]), 0.0004719 ± 4.7e-06; in assay [3] (setting [8]) it was 0.000514 ± 5.5e-06. Also, the “peptide microarray binding signal” value is 0.000468 ± 1.8e-05 in assay [4] (setting [7]) and 0.00104 ± 5.9e-05 in assay [4] (setting [8]).

B3: H3 50-62 E I R R Y Q Kme2 Sph T E L L I (peptide)
chain: EIRRYQKSTELLI
On to B3, for which the “peptide microarray binding signal” value worked out at 0.00113 ± 1.5e-05 in assay [1] (peptide region: H3 50-62, peptide modifications: H3K56me2 H3S57ph, binder concentration: 50 nM); 0.00124 ± 2.3e-05 in assay [1] (peptide region: H3 50-62, peptide modifications: H3K56me2 H3S57ph, binder concentration: 500 nM); 0.00269 ± 0.00012 in assay [2] (peptide region: H3 50-62, peptide modifications: H3K56me2 H3S57ph, binder concentration: 10 nM); 0.00128 ± 1.3e-05 in assay [2] (peptide region: H3 50-62, peptide modifications: H3K56me2 H3S57ph, binder concentration: 100 nM); 0.000378 ± 3.9e-06 in assay [3] (setting [9]); 0.000342 ± 3.8e-06 in assay [3] (setting [10]). Besides, the “peptide microarray binding signal” value was 0.000725 ± 3.3e-05 in assay [4] (setting [9]) and 0.000634 ± 1.2e-05 in assay [4] (setting [10]).

B4: H3 30-42 P A Tph G G V Kac K P H R Y R (peptide)
chain: PATGGVKKPHRYR
For B4, the “peptide microarray binding signal” value in assay [1] (peptide region: H3 30-42, peptide modifications: H3T32ph H3K36ac, binder concentration: 50 nM) is 0.00502 ± 0.00015; in assay [1] (peptide region: H3 30-42, peptide modifications: H3T32ph H3K36ac, binder concentration: 500 nM), 0.0116 ± 0.0013; in assay [2] (peptide region: H3 30-42, peptide modifications: H3T32ph H3K36ac, binder concentration: 10 nM), 0.0123 ± 0.00025; in assay [2] (peptide region: H3 30-42, peptide modifications: H3T32ph H3K36ac, binder concentration: 100 nM), 0.023 ± 0.0019; in assay [3] (setting [11]), 0.00191 ± 0.00028; in assay [3] (setting [12]), 0.00257 ± 0.00023. The “peptide microarray binding signal” value in assay [4] (setting [11]) was determined as 0.00193 ± 0.00036; in assay [4] (setting [12]) it was 0.00167 ± 0.00013.

B5: H3 50-62 E I R R Y Q Kac Sph T E L L I (peptide)
chain: EIRRYQKSTELLI
Regarding B5, the “peptide microarray binding signal” value came to 0.00069 ± 9.4e-06 in assay [1] (peptide region: H3 50-62, peptide modifications: H3K56ac H3S57ph, binder concentration: 50 nM); 0.00119 ± 4e-05 in assay [1] (peptide region: H3 50-62, peptide modifications: H3K56ac H3S57ph, binder concentration: 500 nM); 0.00197 ± 4.2e-05 in assay [2] (peptide region: H3 50-62, peptide modifications: H3K56ac H3S57ph, binder concentration: 10 nM); 0.000567 ± 6.4e-06 in assay [2] (peptide region: H3 50-62, peptide modifications: H3K56ac H3S57ph, binder concentration: 100 nM); 5.66e-05 in assay [3] (setting [13]); 0.000399 ± 2.6e-05 in assay [3] (setting [14]). The figures for the “peptide microarray binding signal” value in assay [4] (setting [13]) and in assay [4] (setting [14]) were 0.000861 ± 5.4e-05 and 0.000577 ± 6.2e-06, respectively.

For the origin of these results see the supplement of paper PMC4022240.
